Compound activity from PubChem.
TWEAK Fn14 block = inhibitors of TWEAK-Fn14 signaling, primary screen, luciferase reporter cells, uHTS; inhibition, % at 10 µM; actives 2% (n = 360,000); TWEAK-stimulated Fn14 reporter cells, luciferase luminescence, 8 h; in the data active = inhibition above about 50%
CF NFkB inh = inhibitors of PAF-induced NF-kB signaling, primary screen, cell-based, GFP fluorescence, uHTS; KKLEB NF-kB-GFP reporter, GFP fluorescence overnight; inhibition, % at 5 µM; actives 0.86% (n = 360,000); AID 588850, 2011;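 active = at least 50% inhibition at 5 µM, scaled per plate between neutral and stimulator controls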;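 also: PAF is a Pseudomonas aeruginosa culture filtrate used as stimulus; plate controls were PAF-stimulated DMSO wells for no effect and unstimulated DMSO wells for full effect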
TROY signal inh = inhibitors of TROY-driven NF-kB signaling, primary screen, Q293 LMP1-TROYcd cells, NF-kB luciferase, uHTS; AID 1347056, 2019; inhibition, % at 10 µM; actives 0.98% (n = 360,000); Q293 LMP1-TROYcd NF-kB luciferase reporter, 4 h;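 active = compounds whose plate-normalised and pattern-corrected inhibition of the luciferase reporter signal at the single screening dose is 50% or more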
HIF-2a inh = HIF-2a reporter inhibitors, primary screen, luminescence, 786-0 RCC cells. actives 0.72% (n = 360,000). inhibition, % at 18.8 µM. 786-0 RCC cells HIF-2a reporter, luciferase luminescence, overnight;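 active = inhibition of the luminescence signal of 40% or more relative to plate controls, in a single-dose primary screen at 18.75 µM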
Peg3 prom inh = Peg3 promoter-driven luciferase inhibitors, primary screen, cell-based, HeLa, luciferase luminescence; HeLa PEG-Prom luciferase reporter, overnight; AID 588405, 2011; inhibition, % at 20 µM; actives 1.7% (n = 360,000);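 active = inhibition of at least 50% at 20 µM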
KKLEB tox = cytotoxicity in KKLEB CF airway cells, primary screen, cytotoxicity control for CF NF-kB inhibitor project, cell-based, uHTS, fluorescence assay plates; actives 0.36% (n = 360,000); AID 602141, 2011; activity change (cytotoxicity), % at 5 µM; KKLEB CF airway cells viability, ATPlite luminescence, overnight; hits give low values; cells stimulated with P. aeruginosa culture filtrate;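 active = corrected activity change at or below -50% at 5 µM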
An asterisk follows results filed as active. In the library only some 4% were active in any assay of this set; here they are far more common.

N#Cc1nc(NCC(F)F)nc(Nc2cc(F)cc(F)c2)n1 was read as TWEAK Fn14 block 91.8*, CF NFkB inh 73.1*, TROY signal inh 46.3, HIF-2a inh 7.7, Peg3 prom inh 107.1* and KKLEB tox 19.6.
For Cc1cc(C)nc(NC(=NCCc2c[nH]c3ccccc23)NC(=O)Nc2ccccc2)n1 the results were TWEAK Fn14 block 42.5, CF NFkB inh 41.5, TROY signal inh 26.6, HIF-2a inh -4.2, Peg3 prom inh 52.4* and KKLEB tox -9.3.
Screening O=C(Nc1ccnn1C1CCN(C(=O)c2cccc(Cl)c2)CC1)C1CCOC1 (centres undefined) returned TWEAK Fn14 block 13.5, CF NFkB inh -2.7, TROY signal inh 10.1, HIF-2a inh 0.0, Peg3 prom inh 20.1 and KKLEB tox -0.3.
For COc1ccccc1C(=O)COC(=O)C1(C)CC1(Cl)Cl (centres undefined) the results were TWEAK Fn14 block -23.7, CF NFkB inh -2.8, TROY signal inh -59.9, HIF-2a inh -129.3, Peg3 prom inh -149.4 and KKLEB tox 12.3.
Screening CC1CCCN(S(=O)(=O)c2ccc(NC(=O)C3CC(=O)N(c4ccccc4)C3)cc2)C1 (centres undefined) returned TWEAK Fn14 block -1.4, CF NFkB inh -0.1, TROY signal inh 0.2, HIF-2a inh 21.1, Peg3 prom inh 22.2 and KKLEB tox -4.4.
`O=C1CSC(c2ccccn2)N1c1ccc(Cl)c(Cl)c1` (centres undefined) gave TWEAK Fn14 block 107.5*, CF NFkB inh 2.7, TROY signal inh -3.9, HIF-2a inh 18.4, Peg3 prom inh 11.5 and KKLEB tox -8.4.
CN(C)CCNC(=O)/C(=C/c1ccc(-c2ccc(Cl)cc2Cl)o1)NC(=O)c1ccccc1 was read as TWEAK Fn14 block -82.4, CF NFkB inh 26.9, TROY signal inh -16.4, HIF-2a inh 12.6, Peg3 prom inh 111.3* and KKLEB tox -27.0.
`COCCCN1CCN(C2Cc3ccccc3Sc3ccc(Cl)cc32)CC1` (centres undefined) gave TWEAK Fn14 block 5.1, CF NFkB inh 30.1, TROY signal inh 13.5, HIF-2a inh 5.9, Peg3 prom inh 18.8 and KKLEB tox -23.0.
Screening COc1cccc(NC(=O)Nc2nc(SC)ns2)c1 returned TWEAK Fn14 block 56.1*, CF NFkB inh 39.6, TROY signal inh -10.2, HIF-2a inh -278.6, Peg3 prom inh -280.5 and KKLEB tox -2.8.
`O=C(Nc1cccnc1)c1ccc(Cl)c(S(=O)(=O)N2CCc3ccccc32)c1` gave TWEAK Fn14 block 23.2, CF NFkB inh -4.3, TROY signal inh 33.8, HIF-2a inh 19.1, Peg3 prom inh 20.7 and KKLEB tox -4.7.
`O=S(=O)(Nc1cc2nc3ccccc3nc2n1Cc1ccccc1)c1ccc(Cl)cc1` gave TWEAK Fn14 block 96.3*, CF NFkB inh 51.8*, TROY signal inh 49.3, HIF-2a inh -6.4, Peg3 prom inh 22.6 and KKLEB tox -10.5.
COCC(C)n1c(C)cc(C(=O)COC(=O)c2n[nH]c3ccccc23)c1C (centres undefined) was read as TWEAK Fn14 block 66.9*, CF NFkB inh 10.0, TROY signal inh 77.8*, HIF-2a inh -51.5, Peg3 prom inh -48.8 and KKLEB tox -4.6.
`Clc1ccc2nc(-c3ccccc3)cn2c1` gave TWEAK Fn14 block 60.9*, CF NFkB inh -17.8, TROY signal inh 9.1, HIF-2a inh -46.6, Peg3 prom inh -113.4 and KKLEB tox -12.4.
Screening CCc1ccc2cc3c(cc2n1)C(=O)c1ccccc1-3 returned TWEAK Fn14 block -18.9, CF NFkB inh -62.1, TROY signal inh -30.4, HIF-2a inh -219.2, Peg3 prom inh -320.7 and KKLEB tox 4.1.
`N=c1n(CCO)c2ccccc2n1Cc1ccc(Cl)cc1` gave TWEAK Fn14 block 5.3, CF NFkB inh -9.3, TROY signal inh -23.9, HIF-2a inh 8.7, Peg3 prom inh 7.3 and KKLEB tox 0.2.
O=[N+]([O-])c1ccc(Sc2ncccn2)c([N+](=O)[O-])c1 was read as TWEAK Fn14 block 54.4*, CF NFkB inh 36.9, TROY signal inh 14.0, HIF-2a inh 0.7, Peg3 prom inh 10.5 and KKLEB tox -22.6.
Screening Cc1nn(-c2ccccc2)c(C)c1NC(=O)COc1ccc(Br)cc1Cl returned TWEAK Fn14 block 78.2*, CF NFkB inh 7.3, TROY signal inh 45.8, HIF-2a inh 10.8, Peg3 prom inh 15.5 and KKLEB tox 6.0.
`CC(C)(C)C(=O)Nc1nnc(CSCc2ccccc2F)s1` gave TWEAK Fn14 block 73.4*, CF NFkB inh 6.2, TROY signal inh 30.0, HIF-2a inh -0.7, Peg3 prom inh 13.6 and KKLEB tox 1.4.
For COc1ccc(-c2nn(-c3ccccc3)cc2/C=N/NC(=O)c2cccc(S(=O)(=O)Nc3ccccc3Cl)c2)cc1 the results were TWEAK Fn14 block 56.2*, CF NFkB inh -11.6, TROY signal inh 16.3, HIF-2a inh -85.9, Peg3 prom inh -182.0 and KKLEB tox -16.4.
Screening NNC(=O)CNC(=O)Nc1n[nH]c(=S)s1 returned TWEAK Fn14 block -16.2, CF NFkB inh -22.2, TROY signal inh 1.8, HIF-2a inh 6.2, Peg3 prom inh -5.5 and KKLEB tox 13.6.
For Cn1cnc([N+](=O)[O-])c1S(=O)(=O)Nc1ccccc1 the results were TWEAK Fn14 block 23.8, CF NFkB inh 33.5, TROY signal inh 11.8, HIF-2a inh -1.8, Peg3 prom inh -0.7 and KKLEB tox -3.8.
For CC(C)n1cnnc1SCC(=O)NNC(=O)COc1ccc(Cl)cc1 the results were TWEAK Fn14 block 19.7, CF NFkB inh 2.1, TROY signal inh -9.8, HIF-2a inh -0.1, Peg3 prom inh -2.4 and KKLEB tox 4.8.
Screening O=C(CSc1n[nH]c(-c2ccccn2)n1)Nc1ccc(F)cc1 returned TWEAK Fn14 block -2.2, CF NFkB inh -10.5, TROY signal inh -15.1, HIF-2a inh 13.9, Peg3 prom inh 32.5 and KKLEB tox 10.3.
`CC1(C(=O)NS(=O)(=O)c2ccc(F)cc2F)CCN1C(=O)c1ccccc1CCc1ccccc1` (centres undefined) gave TWEAK Fn14 block 9.8, CF NFkB inh -1.6, TROY signal inh 1.4, HIF-2a inh 4.6, Peg3 prom inh 8.2 and KKLEB tox -2.5.
`CCNC(=S)NNC(=O)c1csc2c1CCC(C)C2` (centres undefined) gave TWEAK Fn14 block -24.4, CF NFkB inh -2.8, TROY signal inh -14.4, HIF-2a inh -77.2, Peg3 prom inh -66.5 and KKLEB tox 4.6.
